Records with an inconclusive call do not appear. Unmarked numbers belong to inactive results. Activity calls are given as the source filed them. Calls come from the whole dose curve; as a rule, active = well fitted inhibition curve with a large enough effect; inconclusive = small, poorly fitted or top-dose-only effect; inactive = no such curve, though single readings can be large or run the other way.
Note: nearly all actives have a fitted effect of over 80% in size.
Potency is the fitted concentration of half-maximal effect.
Throughout, for activity change, negative = inhibition: 0% is about no effect.

Sequence of N-terminal Xaa-Pro-Lys N-methyltransferase 1 (Homo sapiens) (Q9BV86 whole entry, looked up): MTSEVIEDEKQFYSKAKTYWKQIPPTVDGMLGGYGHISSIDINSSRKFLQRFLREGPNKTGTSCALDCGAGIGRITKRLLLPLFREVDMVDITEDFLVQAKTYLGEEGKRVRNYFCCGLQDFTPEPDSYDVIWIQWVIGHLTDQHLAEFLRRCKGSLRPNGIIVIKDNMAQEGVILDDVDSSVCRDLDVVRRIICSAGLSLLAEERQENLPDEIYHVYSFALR

For this assay, the target named is N-terminal Xaa-Pro-Lys N-methyltransferase 1 (Homo sapiens) (UniProt Q9BV86). The assay can be described thus: qHTS Assay for Inhibitors of N-terminal methyltransferase 1 (NTMT1): ThioGlo3 Assay Confirmatory Screen, Round 1. The note with it: NTMT1 SAHH-coupled ThioGlo3 fluorescence, 30 min; series mostly up to 56.8 µM; activity change, negative = inhibition: at the top concentration. The text has this:
Assay Submitter (PI): Rong Huang Ph.D, Purdue University, West Lafayette, IN 47907 The N-terminal methytransferase 1 is the first methyltransferase that methylates protein alpha-N-amines and plays an important role in regulating cell mitosis, chromatin interactions and DNA repair. It is observed to be over-expressed in various cancer patient tissues like malignant melanoma and colorectal cancer tissues. Knockdown of NTMT1 in cancer cells causes cell mitotic defects and enhances sensitivity to DNA damaging chemotherapeutics. […] These critical cellular processes in which NTMT1 is implicated, coupled with emerging links to cellular dysfunction, strengthen the inference that NTMT1 is a compelling novel anticancer target. Progress have been made in understanding the molecular properties of NTMT1 and the biological consequences of protein alpha-N-terminal methylation, but there are no specific small molecule probes available for NTMT1 to fully characterize its MTase activity. To address this unmet need, a panel of assay is created and established to enable quantitative high-throughput screening (qHTS) for novel, potent, and selective small molecule NTMT1 inhibitors. Two orthogonal qHTS that use different reagents (ThioGlo vs. MTaseGlo) are developed for primary robotic screening against the NCATS chemical library of more than 400,000 small molecules. Identified inhibitors are reacquired, validated, and further characterized. […] Early Translation Branch (ETB) National Center for Advancing Translational Sciences (NCATS) National Institute of Health (NIH)
Materials: NTMT1 enzyme, substrate SPKRIA, control peptide RCC1-6 is provided by the Huang laboratory. ThioGlo3 Assay: In brief, 125nM NTMT1 enzyme was dispensed into a 1536-well assay plate with Aurora Discovery BioRAPTR Flying Reagent Dispenser (FRD, Beckton-Dickenson). Compounds (at various concentration) or 1uM RCC1-6 (SPKRIA) control were transferred to the assay plate using the Kalypsys 1536-pintool apparatus. After 1 min of room temperature incubation, 1uL of substrate (100uM SAM, 10uM SAHH, 15uM ThioGlo3) was added to the wells bringing the final assay volume to 4uL. Initial (background) fluorescence readout (EX: 340nm, EM: 450nm) was then detected using the PerkinElmer ViewLux microplate imager and a final fluorescence readout was taken after 30 min of room temperature incubation. The data was normalized to the background fluorescence.
In general terms: Quantitative high-throughput screening tests each substance at several concentrations.
`COc1cc2c(NC3CCN(C(C)C)CC3)nc(N3CCCCC3)nc2cc1OCCCN1CCCC1`: the Potency was 30.4 µM (active).

For `Nc1ncnc2c1ncn2[C@@H]1O[C@H](CO)C(O)[C@H]1O` (stereo not given in full), the Potency is 1.36 µM (active).

Take `COc1cc2nc(N3CCN(C)CC3)nc(NC3CCCCC3)c2cc1OC`: the Potency was 27.1 µM (active).

Consider `COc1cc2nc(N3CCCN(C)CC3)nc(NC3CCN(C)CC3)c2cc1OC`, for which the Potency is 21.5 µM (active).

As to `CCC(CC)n1ccc2c(C(=O)NCc3c(C)cc(C)[nH]c3=O)cc(C#N)cc21`, the Potency was 15.2 µM (active).

Turning to `COc1cc2nc(NCCN(C)C)nc(NC3CC3)c2cc1OC`, the Potency was 27.1 µM (active).

Consider `CNC(=O)[C@H]1O[C@@H](n2cnc3c(N)ncnc32)[C@H](O)[C@@H]1O`, for which the “activity change, negative = inhibition” value is 8.67%.

Regarding `COc1cc2c(NC3CCN(C)CC3)nc(N3CCCN(C)CC3)nc2cc1OCCCCCCN(C)C`, the Potency was 24.1 µM (active).

`CCCCC#Cc1nc(NC)c2ncn([C@@H]3O[C@@H](CO)[C@H](O)[C@H]3O)c2n1`: the “activity change, negative = inhibition” value was 16.7%.

For the molecule `COc1cc2nc(N3CCCN(C)CC3)nc(N(C)C)c2cc1OC`, the “activity change, negative = inhibition” value was -26.6%.

For `Nc1ncnc2c1nc(N1CCCCC1)n2[C@@H]1O[C@@H]2COP(=O)(O)O[C@H]2[C@H]1O`, the “activity change, negative = inhibition” value is -18.6%.

As to `Nc1ncnc2c1ncn2[C@@H]1O[C@H](COP(=O)(O)OP(=O)(O)OP(=O)(O)OP(=O)(O)OC[C@@H]2O[C@H](n3cnc4c(N)ncnc43)[C@@H](O)[C@H]2O)[C@@H](O)[C@H]1O`, the “activity change, negative = inhibition” value is -8.61%.

As for `COc1cc2c(NC3CCN(CC4CCCCC4)CC3)nc(N3CCCCCC3)nc2cc1OCCOCCN(C)C`, the Potency was 27.1 µM (active).

As to `C[C@H](Cc1ccccc1)Nc1ncnc2c1ncn2[C@@H]1O[C@H](CO)C(O)[C@H]1O` (stereo not given in full), the “activity change, negative = inhibition” value is 19.6%.

With `COc1cc2c(NC3CCN(C)CC3)nc(N3CCCN(C)CC3)nc2cc1OCCCCCN`, the Potency was 24.1 µM (active).

Regarding `CSc1nc(N)c2ncn([C@H]3O[C@H](COP(=O)(O)OP(=O)(O)O)[C@@H](O)[C@@H]3O)c2n1`, the “activity change, negative = inhibition” value was -6.87%.

With `CNc1nc(N2CCCN(C)CC2)nc2cc(OC)c(OC)cc12`, the Potency is 27.1 µM (active).

On to `COc1cc2nc(N3CCCN(C)CC3)nc(NC3CCOCC3)c2cc1OC`, for which the Potency is 24.1 µM (active).

On to `Nc1ncnc2c1ncn2[C@@H]1O[C@H](CO)[C@@H](O)[C@@H]1O`, for which the “activity change, negative = inhibition” value is -9.54%.

Regarding `Nc1nc(Cl)nc2c1ncn2[C@H]1C[C@H](O)[C@@H](CO)O1`, the Potency result was “inactive”.

On to `C[C@@H](Cc1ccccc1)Nc1ncnc2c1ncn2[C@@H]1O[C@H](CO)[C@@H](O)[C@H]1O`, for which the “activity change, negative = inhibition” value was -5.57%.

For `COC1C(CO)OC(n2cnc3c(=O)[nH]cnc32)C1O` (stereo not given), the “activity change, negative = inhibition” value was -19%.

As for `COc1cc2c(NC3CCN(C)CC3)nc(N3CCCN(C)CC3)nc2cc1OCCCN1CCOCC1`, the Potency is 24.1 µM (active).

As for `COc1cc2nc(N3CCN(C)CC3)nc(NCCN(C)C)c2cc1OC`, the Potency was 24.1 µM (active).

With `Nc1ncnc2c1nc(Br)n2C1OC(CO)C(O)C1O` (stereo not given), the “activity change, negative = inhibition” value was -4.56%.

`OC[C@@H]1O[C@@H](n2cnc3c(NC4CCCC4)ncnc32)[C@H](O)[C@H]1O`: the “activity change, negative = inhibition” value is 10.8%.

Regarding `COc1cc2c(NC3CCN(C(C)C)CC3)nc(N3CCCN(C)CC3)nc2cc1OCCOCCN(C)C`, the Potency was 24.1 µM (active).

For the molecule `C/C(=C\CNc1ncnc2c1ncn2[C@@H]1O[C@@H](CO)[C@@H](O)[C@H]1O)CO`, the “activity change, negative = inhibition” value is -23.4%.

`Nc1nc(Cl)nc2c1ncn2[C@@H]1O[C@H](CO)C(O)[C@H]1O` (stereo not given in full): the “activity change, negative = inhibition” value was -5.53%.

Turning to `COc1cc2c(NC3CCN(C)CC3)nc(N3CCCN(C)CC3)nc2cc1OCCCN(C)C`, the Potency was 27.1 µM (active).

For the molecule `C[S+](CCC(N)C(=O)O)CC1O[C@@H](n2cnc3c(N)ncnc32)C(O)C1O` (stereo not given in full), the “activity change, negative = inhibition” value was 544%.

On to `CC(C)(COP(=O)(O)OP(=O)(O)OC[C@H]1O[C@@H](n2cnc3c(N)ncnc32)[C@H](O)[C@@H]1OP(=O)(O)O)[C@H](O)C(=O)NCCC(=O)NCCS`, for which the “activity change, negative = inhibition” value was 49.5%.

Take `Nc1nc(=S)c2ncn([C@H]3O[C@@H](CO)[C@@H](O)[C@@H]3O)c2[nH]1`: the Potency is 13 µM (active).

Turning to `Nc1ccnc2c1ncn2[C@@H]1O[C@H](CO)[C@@H](O)[C@H]1O`, the Potency is 2.71 µM (active).

As to `CC(C)N(C[C@H]1O[C@@H](n2cnc3c(N)ncnc32)[C@H](O)[C@@H]1O)C1CC(CCc2nc3ccc(C(C)(C)C)cc3[nH]2)C1` (stereo not given in full), the “activity change, negative = inhibition” value is -13.7%.

Turning to `Nc1ncnc2c1ncn2[C@@H]1O[C@H](CO)C[C@@H]1O`, the “activity change, negative = inhibition” value was 14%.

Turning to `COc1cc2nc(N3CCCCC3)nc(NC3CCN(C)CC3)c2cc1OC`, the Potency is 27.1 µM (active).

As for `CNC(=O)c1cnn(-c2nc(N)c3ncn([C@@H]4O[C@H](CO)[C@@H](O)[C@H]4O)c3n2)c1`, the “activity change, negative = inhibition” value was -22.6%.

In the case of `[N-]=[N+]=Nc1nc2c(N)ncnc2n1C1OC(CO)C(O)C1O` (stereo not given), the Potency is 21.5 µM (active).

Consider `COc1cc2c(NC3CCN(C)CC3)nc(N3CCCN(C)CC3)nc2cc1OCCCCN(C)C`, for which the Potency is 24.1 µM (active).

(Values after PubChem BioAssay AID1347142 (National Center for Advancing Translational Sciences (NCATS), 2019).)
